# Screening data deposited in PubChem by several laboratories.
# Rows were chosen to be rich in hits. Some 5.3% of all compounds tested hit in one or more screens of this group.
# SUMO Mot1 rescue: inhibitors of SUMOylation pathway: yeast Mot1-301 growth rescue. S. cerevisiae Mot1-301 growth rescue, ATP luminescence, 38.5C; percent above DMSO median, 100 means doubled. growth rescue, % at 18.8 µM. 320,000 tested, 1% active. AID 2716;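 active = every valid replicate shows activation above 250% relative to neutral control wells; inactive = the rest, any valid replicate at or below 250%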;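 also: OY570 slx delta 5 strain wells were the positive control but not used for scaling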
# ALR H2O2 inh: human ALR oxidase inhibition via reduced H2O2 | P55789 | purified ALR, DTT oxidation, H2O2 HRP-luminol luminescence | inhibition, % (no concentration beside the values) | 290,000 tested, 3.8% active | AID 485317;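 active = mean replicate inhibition above about 79%, with every replicate also reaching it, limit read from the data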
# Target sequence (P55789 whole entry, looked up): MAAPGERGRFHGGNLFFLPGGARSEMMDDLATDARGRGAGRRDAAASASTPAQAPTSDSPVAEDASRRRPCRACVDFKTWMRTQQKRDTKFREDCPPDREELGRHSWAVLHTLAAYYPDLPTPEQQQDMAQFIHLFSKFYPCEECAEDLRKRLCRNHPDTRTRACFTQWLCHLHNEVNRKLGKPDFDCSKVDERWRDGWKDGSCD
# HIF activator: HIF pathway transcriptional activation. U2OS HRE-luciferase reporter, luminescence; normalized: DMSO 0%, desferrioxamine 100%. activation, % at 7.5 µM (by protocol). 300,000 tested, 0.32% active. AID 1910;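 active = mean activation of at least 10% of the iron chelator positive control signal, with at least half of replicates also reaching 10%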
# M18AAP inhibitor: PfM18AAP enzyme inhibition. recombinant PfM18AAP, H-Glu-NHMec fluorogenic cleavage. inhibition, % at 7.35 µM. 290,000 tested, 1.2% active. AID 1822;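 active = inhibition above the campaign mean inhibition over all tested compounds plus 3 SD, cut at about 28% in these data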;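 also: 0% = plate median of test compound wells and 100% = 2 mM ZnCl2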
# An asterisk follows results filed as active; u = inconclusive; x = not tested or not shown; + = active, no number.
SMILES,SUMO Mot1 rescue,ALR H2O2 inh,HIF activator,M18AAP inhibitor
Oc1c(Br)cc(Br)cc1CNc1cccc2cccnc12,2,-104,-15,33*
Cc1cccc(CS(=O)(=O)Cc2ccc(C(=O)NC3CCCC3)o2)c1,5,-3,0,4
C#Cc1ccc([C@H]2C=C(C(=O)N3CCOCC3)O[C@@H](OCC)[C@@H]2CCCO)cc1,10,x,1,7
COCCn1c(SCC(=O)Nc2ccc(S(=O)(=O)N3CCOCC3)cc2)nc2ccccc21,83,x,0,7
O=C(CN1C(=O)CCC1=O)NNc1ccc2ccccc2c1,201,98*,x,-7
NC(=O)c1sc2nccc(Nc3ccccc3)c2c1N,11,12,11*,21
CC1O[C@@H](OCC2O[C@@H](Oc3cc(O)c4c(c3)OC(c3ccc(O)cc3)CC4=O)[C@H](O)[C@@H](O)[C@@H]2O)[C@H](O)[C@H](O)[C@H]1O (some centres not stated),178,x,x,x
COc1ccc(-c2csc(=NCCO)n2-c2ccccc2)cc1,74,99*,6,5
Cn1cc(C(=O)N/N=C/C2=C(N3CCOCC3)C(=C\c3ccccc3)/CC2)ccc1=O,-5,89*,0,13
O=C(CCCCCNC(=O)c1ccccc1)N/N=C/c1ccc(O)cc1O,-17,73,0,1
O=C(NC(=S)NNC(=O)c1ccccc1O)c1ccccc1,12,8,0,30*
COc1cc(=O)n(C)c2c(O)cccc12,-8,4,0,6
CCOC(=O)c1c(-c2ccccc2)oc2cc(CN(C)C)c(O)c(CN(C)C)c12,204,-1,12*,26
O=Cc1cccc(OC(=O)/C=C/c2ccco2)c1,-10,98*,2,17
CCOc1ccc(S(=O)(=O)Nc2nc3ccccc3nc2N2CCN(C)CC2)cc1,-22,6,1,-8
OCCCNc1nc(-c2ccc(Cl)cc2)nc2ccccc12,-5,98*,-6,-2
S=C(NCCN1CCOCC1)Nc1ccc(Br)cc1,9,u,0,-14
CN1C(=O)C(Cl)(Cl)C(=O)c2ccccc21,x,x,0,38*
Cn1cc(SCC(=O)N2CCN(c3ccccc3)CC2)c2ccccc21,-19,98*,0,2
Cc1ccccc1CN1C(=O)CSc2ccc(C(=O)N3CCOCC3)cc21,-10,2,23*,-3
COc1ccc(CNC2CC(C)N(C)CC2C)cc1OC (configuration not stated),18,-2,1,0
NC(=O)CNC(=O)C1CCN(S(=O)(=O)c2ccc(-n3cnnn3)cc2)CC1,128,1,0,4
O=C(NCc1ccco1)c1ccc(N2CCOCC2)c([N+](=O)[O-])c1,11,-2,0,-5
O=C(N/N=C/c1c(O)ccc2ccccc12)c1cccc(C(F)(F)F)c1,149,-11,14*,5
COc1ccc(OC)c(NC(=O)CC2SC(=N)N(c3ccccc3)C2=O)c1 (configuration not stated),-9,-28,-1,-5
SMILES,SUMO Mot1 rescue,ALR H2O2 inh,HIF activator,M18AAP inhibitor
CCCCCCOC(=O)Cc1c(C)nc(-c2ccccc2)[nH]c1=O,-13,-1,0,-3
O=C1CSC(=S)N1/N=C/C=C/c1ccccc1,200,5,1,54*
O=C(Nc1ccncc1)c1cc(S(=O)(=O)N2CCCC2)ccc1Cl,-6,-18,x,x
S=c1nc[nH]c2c1[nH]c1ccccc12,8,98*,0,11
Cc1ccc(S(=O)(=O)/N=C2/NC(=O)/C(=C\c3ccccc3)S2)cc1,8,99*,x,x
CC1Sc2ccc(C(=O)Nc3ccc(S(=O)(=O)N(C)C)cc3)cc2NC1=O (configuration not stated),27,98*,0,x
O=C(NC(=S)Nc1ccccc1N1CCCC1)c1ccccc1[N+](=O)[O-],-17,98*,0,1
O=C(CCc1nc(-c2ccc(Cl)cc2)no1)NC1CCCC1,6,0,0,-2
COCC(=O)N1CCCC(CNS(=O)(=O)c2ccc(OC)cc2)C1 (configuration not stated),670*,-9,-1,-2
CCCCC1=CC2=C(c3ccco3)C(=O)C(C)(OC(=O)c3ccc(OC)cc3)C(=O)C2=CN1c1ccccc1 (configuration not stated),-1,x,0,x
CCOc1ccc(NCc2cccn2-c2nnc(N3CCC(C(=O)NCCCN4CCCCC4C)CC3)s2)cc1 (configuration not stated),-10,99*,1,9
CCOC(=O)Cc1csc(NC(=O)CCC(=O)O)n1,486,-3,0,1
O=C(c1ccccc1)n1c(=O)cc[nH]c1=O,-26,2,-1,x
Cc1c(Cl)cccc1NS(=O)(=O)c1ccc2c(c1)C1C=CCC1C(c1ccc(C(=O)O)cc1)N2 (configuration not stated),6,98*,x,6
CCC(=O)N(C)CCc1cc2c(c(OC)c1/C=N/NC(=O)[C@H]1C[C@@H]1c1ccccc1)OCO2,-5,x,0,-16
Cc1ccc2nc(SCC(=O)NC3CCS(=O)(=O)C3)[nH]c2c1 (configuration not stated),0,x,x,x
Cc1ccccc1OCC(=O)NNC(=S)NC(=O)c1ccco1,-5,98*,0,10
NC(=S)NNc1cccc(Cl)c1,24,98*,2,20
CC1(C)CC(=O)C2=C(C1)Nc1ccccc1NC2c1ccccc1F (configuration not stated),-5,98*,-1,-4
Cc1cc(C)n2c(=O)c3ccc(Cl)cc3nc2c1C#N,0,-5,-1,-6
O=C(O)CNC(=S)N(Cc1ccccc1)Cc1cccnc1,-11,-3,0,-3
Cc1ccc(CCNC(=O)CS(=O)Cc2nc(-c3ccccc3Cl)oc2C)cc1 (configuration not stated),20,99*,0,-10
CN1CCc2nc3sc(C(=O)NCc4ccccc4)c(N)c3cc2C1,-1,-15,0,29*
CC1=NN(C(N)=S)C(=O)C1N=Nc1ccc([N+](=O)[O-])cc1 (configuration not stated),-14,79*,0,4
COc1ccc2c(c1)c1ncn(CCc3ccccc3)c(=O)c1n2C,103,91*,1,-8
SMILES,SUMO Mot1 rescue,ALR H2O2 inh,HIF activator,M18AAP inhibitor
NC(=O)CC(NC(=O)Cc1ccc(Br)cc1)c1ccc(NCc2ccc(F)cc2)c([N+](=O)[O-])c1 (configuration not stated),-2,-3,0,x
NNc1ccc(Cl)c(C(=O)O)c1,-27,9,0,6
Cc1nc2ccc(C(=O)N3CCCC(CO)(Cc4ccc(F)cc4F)C3)cc2nc1C (configuration not stated),-20,4,1,6
COc1ccc(OC)c(CCNC(=O)CS(=O)(=O)Cc2nc(-c3ccccc3Cl)oc2C)c1,24,-8,0,-5
Cc1nn(CCc2n[nH]c(=S)n2C)c(C)c1Br,0,94*,0,8
CCOC(=O)c1cc2c(=O)n3ccccc3nc2n(Cc2ccco2)c1=NC(=O)c1ccc(OC)cc1,-1,24,2,4
